Laboratory results taken from ChEMBL document CHEMBL1961873, “Compounds: GSK PKIS; Assays: Nanosyn kinase panel” (2012).

Columns and labels:
[1] = target: T1, Aurora kinase A (Homo sapiens) (UniProt O14965); details: at 1 µM;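 further: values are mean percent inhibition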
T1 sequence (whole entry): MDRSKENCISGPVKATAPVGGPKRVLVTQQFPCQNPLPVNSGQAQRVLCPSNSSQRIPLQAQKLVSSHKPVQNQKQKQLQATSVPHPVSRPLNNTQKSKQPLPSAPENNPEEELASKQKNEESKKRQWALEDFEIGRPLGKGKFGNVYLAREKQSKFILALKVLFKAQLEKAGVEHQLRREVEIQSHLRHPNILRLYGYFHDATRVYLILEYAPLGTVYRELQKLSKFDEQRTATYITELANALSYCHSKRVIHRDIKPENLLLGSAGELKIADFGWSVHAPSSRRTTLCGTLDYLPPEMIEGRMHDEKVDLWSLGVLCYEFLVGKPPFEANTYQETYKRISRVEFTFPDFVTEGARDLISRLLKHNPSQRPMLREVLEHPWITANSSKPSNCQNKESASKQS

[2] = target: Aurora kinase B (Homo sapiens) (UniProt Q96GD4); details: at 0.1 µM
Aurora kinase B (Homo sapiens), sequence (Q96GD4 whole entry): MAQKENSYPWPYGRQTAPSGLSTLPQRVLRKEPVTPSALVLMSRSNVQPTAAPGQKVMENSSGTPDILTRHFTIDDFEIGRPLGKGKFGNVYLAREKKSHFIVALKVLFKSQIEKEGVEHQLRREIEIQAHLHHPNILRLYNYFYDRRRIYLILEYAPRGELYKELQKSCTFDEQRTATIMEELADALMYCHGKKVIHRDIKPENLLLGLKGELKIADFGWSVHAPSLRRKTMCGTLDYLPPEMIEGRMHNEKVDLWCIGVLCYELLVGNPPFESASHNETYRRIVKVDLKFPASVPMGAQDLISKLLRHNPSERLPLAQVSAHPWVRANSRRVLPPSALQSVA

[3] = target: Aurora kinase B (Homo sapiens) (UniProt Q96GD4); details: at 1 µM
[4] = target: T2, Aurora kinase C (Homo sapiens) (UniProt Q9UQB9); details: at 0.1 µM
T2 sequence (whole entry): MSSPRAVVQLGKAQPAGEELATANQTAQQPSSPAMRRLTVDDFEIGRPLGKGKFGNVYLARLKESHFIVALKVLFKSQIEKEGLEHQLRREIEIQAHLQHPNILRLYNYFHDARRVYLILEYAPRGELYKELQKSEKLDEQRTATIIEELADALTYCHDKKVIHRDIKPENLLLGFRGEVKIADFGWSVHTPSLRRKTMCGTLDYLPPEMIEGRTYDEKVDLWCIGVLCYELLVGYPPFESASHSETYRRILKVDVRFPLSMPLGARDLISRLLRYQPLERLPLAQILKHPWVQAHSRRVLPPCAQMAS

[5] = target: T2, Aurora kinase C (Homo sapiens); details: at 1 µM
[6] = target: Serine/threonine-protein kinase 10 (Homo sapiens) (UniProt O94804); details: at 0.1 µM
Serine/threonine-protein kinase 10 (Homo sapiens), sequence (O94804 whole entry, looked up): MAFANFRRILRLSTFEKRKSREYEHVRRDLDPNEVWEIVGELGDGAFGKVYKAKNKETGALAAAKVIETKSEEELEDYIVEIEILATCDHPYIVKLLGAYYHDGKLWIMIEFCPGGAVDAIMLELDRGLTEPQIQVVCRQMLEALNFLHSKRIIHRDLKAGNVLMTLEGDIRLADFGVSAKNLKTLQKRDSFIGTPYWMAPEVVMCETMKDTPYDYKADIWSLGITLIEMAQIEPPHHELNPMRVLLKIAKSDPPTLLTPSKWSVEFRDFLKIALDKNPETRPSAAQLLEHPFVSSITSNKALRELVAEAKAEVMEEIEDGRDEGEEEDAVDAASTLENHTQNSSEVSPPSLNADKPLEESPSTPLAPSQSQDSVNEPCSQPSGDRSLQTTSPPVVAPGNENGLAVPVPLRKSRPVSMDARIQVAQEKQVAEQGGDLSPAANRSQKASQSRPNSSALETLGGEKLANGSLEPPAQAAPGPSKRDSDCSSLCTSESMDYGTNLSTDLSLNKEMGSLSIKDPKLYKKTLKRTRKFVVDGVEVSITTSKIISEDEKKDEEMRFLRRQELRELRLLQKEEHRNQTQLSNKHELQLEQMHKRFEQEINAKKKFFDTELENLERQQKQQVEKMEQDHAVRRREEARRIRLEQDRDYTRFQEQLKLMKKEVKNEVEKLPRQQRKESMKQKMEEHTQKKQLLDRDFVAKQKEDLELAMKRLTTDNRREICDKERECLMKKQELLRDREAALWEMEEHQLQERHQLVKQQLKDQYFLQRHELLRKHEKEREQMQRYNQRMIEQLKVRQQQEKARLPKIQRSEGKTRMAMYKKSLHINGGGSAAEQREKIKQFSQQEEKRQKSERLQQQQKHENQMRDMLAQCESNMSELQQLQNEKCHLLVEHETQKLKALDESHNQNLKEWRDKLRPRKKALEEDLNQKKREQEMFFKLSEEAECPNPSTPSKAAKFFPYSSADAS

[7] = target: Serine/threonine-protein kinase 10 (Homo sapiens) (UniProt O94804); details: at 1 µM
[8] = target: T3, Mitogen-activated protein kinase kinase kinase kinase 2 (Homo sapiens) (UniProt Q12851); details: at 0.1 µM
T3 sequence (whole entry): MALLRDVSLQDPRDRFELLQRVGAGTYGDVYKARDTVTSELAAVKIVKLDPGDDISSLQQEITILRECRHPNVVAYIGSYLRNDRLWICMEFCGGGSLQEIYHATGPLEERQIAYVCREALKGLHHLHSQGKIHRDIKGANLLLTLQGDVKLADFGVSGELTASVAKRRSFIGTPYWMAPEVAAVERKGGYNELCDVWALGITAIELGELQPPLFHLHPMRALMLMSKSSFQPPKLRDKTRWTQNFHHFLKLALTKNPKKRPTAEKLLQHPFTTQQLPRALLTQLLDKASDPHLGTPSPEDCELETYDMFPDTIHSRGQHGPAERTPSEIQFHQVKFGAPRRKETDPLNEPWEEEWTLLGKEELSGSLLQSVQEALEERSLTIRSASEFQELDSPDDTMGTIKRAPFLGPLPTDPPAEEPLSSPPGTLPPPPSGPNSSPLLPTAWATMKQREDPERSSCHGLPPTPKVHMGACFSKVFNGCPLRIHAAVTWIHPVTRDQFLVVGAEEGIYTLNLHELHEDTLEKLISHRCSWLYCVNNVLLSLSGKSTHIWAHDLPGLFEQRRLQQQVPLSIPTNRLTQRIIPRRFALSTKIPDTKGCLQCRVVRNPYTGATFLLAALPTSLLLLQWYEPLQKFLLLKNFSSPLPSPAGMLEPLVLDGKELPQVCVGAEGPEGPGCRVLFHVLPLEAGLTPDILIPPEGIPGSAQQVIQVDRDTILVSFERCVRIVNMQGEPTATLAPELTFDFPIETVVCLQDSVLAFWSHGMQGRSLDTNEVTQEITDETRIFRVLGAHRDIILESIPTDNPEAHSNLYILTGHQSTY

[9] = target: T3, Mitogen-activated protein kinase kinase kinase kinase 2 (Homo sapiens); details: at 1 µM
[10] = target: Mitogen-activated protein kinase kinase kinase kinase 4 (Homo sapiens) (UniProt O95819); details: at 0.1 µM
Mitogen-activated protein kinase kinase kinase kinase 4 (Homo sapiens), sequence (O95819 2-1239 limits assumed): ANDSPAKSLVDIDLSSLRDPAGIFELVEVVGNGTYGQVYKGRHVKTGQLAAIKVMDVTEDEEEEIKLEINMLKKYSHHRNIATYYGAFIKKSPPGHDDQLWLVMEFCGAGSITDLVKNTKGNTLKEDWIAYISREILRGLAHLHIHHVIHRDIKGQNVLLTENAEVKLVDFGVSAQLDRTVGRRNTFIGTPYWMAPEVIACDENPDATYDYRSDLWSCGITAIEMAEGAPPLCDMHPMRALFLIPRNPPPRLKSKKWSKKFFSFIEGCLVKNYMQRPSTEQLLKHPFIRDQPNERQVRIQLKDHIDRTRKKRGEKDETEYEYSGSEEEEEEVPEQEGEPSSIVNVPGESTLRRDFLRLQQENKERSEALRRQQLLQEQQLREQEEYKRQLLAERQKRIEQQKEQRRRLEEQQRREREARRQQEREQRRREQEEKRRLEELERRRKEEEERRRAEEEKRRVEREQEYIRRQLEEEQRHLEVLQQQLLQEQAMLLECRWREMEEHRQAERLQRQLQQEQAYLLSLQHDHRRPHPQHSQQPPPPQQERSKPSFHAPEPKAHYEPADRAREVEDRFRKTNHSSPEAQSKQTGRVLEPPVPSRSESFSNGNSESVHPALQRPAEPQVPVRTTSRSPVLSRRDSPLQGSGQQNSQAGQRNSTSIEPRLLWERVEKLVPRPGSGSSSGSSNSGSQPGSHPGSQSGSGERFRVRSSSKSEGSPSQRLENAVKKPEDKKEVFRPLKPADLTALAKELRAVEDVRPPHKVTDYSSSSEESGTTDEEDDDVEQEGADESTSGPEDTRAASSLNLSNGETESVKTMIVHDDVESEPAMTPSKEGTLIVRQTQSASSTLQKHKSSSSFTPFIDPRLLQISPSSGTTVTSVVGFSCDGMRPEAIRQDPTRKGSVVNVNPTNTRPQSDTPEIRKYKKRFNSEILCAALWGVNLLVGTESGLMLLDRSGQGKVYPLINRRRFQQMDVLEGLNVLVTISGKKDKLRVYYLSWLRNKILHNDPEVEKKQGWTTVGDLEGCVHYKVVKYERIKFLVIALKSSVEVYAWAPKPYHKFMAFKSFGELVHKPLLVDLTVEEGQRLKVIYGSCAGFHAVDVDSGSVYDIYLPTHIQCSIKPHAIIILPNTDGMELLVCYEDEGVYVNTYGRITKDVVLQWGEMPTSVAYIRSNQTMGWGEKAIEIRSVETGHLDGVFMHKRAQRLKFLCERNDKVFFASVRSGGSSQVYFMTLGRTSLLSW

| SMILES | inhibition [1] | inhibition [2] | inhibition [3] | inhibition [4] | inhibition [5] | inhibition [6] | inhibition [7] | inhibition [8] | inhibition [9] | inhibition [10] |
| --- | --- | --- | --- | --- | --- | --- | --- | --- | --- | --- |
| C[C@@H](Oc1cc(-n2cnc3ccc(OC4CCN(C)CC4)cc32)sc1C(N)=O)c1ccccc1Cl | -0.02% | -0.58% | 1.75% | -3.34% | -1.29% | 50.1% | 81.4% | 2.18% | 18.4% | 3.22% |
| NC(=O)c1cc(-c2ccc(F)cc2)cc(-c2ccncc2)c1N | 4.02% | 2.72% | 3.54% | -0.44% | -4.53% | 6.15% | 5.86% | 0.12% | 2.33% | 4.49% |
| O=C(Nc1ccc(Oc2ccc3[nH]c(NC(=O)c4ccccc4)nc3c2)cc1)Nc1cc(C(F)(F)F)ccc1F | 12.4% | 0.59% | 13.9% | 3.42% | 40.8% | 12.8% | 50.2% | 1.6% | 19% | 3.95% |
| COc1cc(Nc2ncc3c(C)nc(-c4cccc(C(F)(F)F)c4)n3n2)cc(OC)c1OC | 36.2% | 4.06% | 14.4% | 1.2% | 11.3% | 6.36% | 12.5% | -0.1% | 7.98% | 11.3% |
| Fc1ccc(-c2ncn(C3CCNCC3)c2-c2ccnc(Oc3ccc4c(c3)OCO4)n2)cc1 | 2.71% | 5.39% | 7.86% | 7.07% | 11.4% | 8.13% | 7.17% | 1.35% | 9.73% | 2.42% |
| COc1cc(N2CCN(C(C)C)CC2)ccc1Nc1nc(Nc2ccc(F)cc2C(=O)NC[C@@H](O)CO)c2cc[nH]c2n1 | -2.23% | -2.39% | 3.15% | -2.54% | -7.09% | 6.3% | 9.7% | 1.34% | 1.33% | 4.24% |
| Fc1ccc(-c2ncn(CCCN3CCOCC3)c2-c2ccncc2)cc1 | 3.87% | 0.52% | 5.52% | -0.04% | 10.1% | 1.1% | 3.83% | 2.31% | 1.14% | 2.27% |
| Fc1ccc(-c2ncn(C3CCNCC3)c2-c2ccnc(Oc3ccc(F)c(F)c3)n2)cc1 | -0.3% | -1.34% | 1.81% | -2.62% | 4.92% | 4.63% | 8.33% | 1.35% | 3.76% | 9.16% |
| CCS(=O)(=O)c1ccc(OC)c(Nc2ncc(-c3ccccc3Cl)o2)c1 | 10.9% | -1.57% | 5.12% | 1.38% | -2.79% | 2.59% | 6.5% | 0.68% | 5.1% | 4.85% |
| c1ccc(Oc2ccc(Nc3ncc(-c4ccccc4)o3)cc2)cc1 | 10.2% | 2.17% | 7.16% | 0.67% | -1.26% | 0.49% | 2.71% | 1.08% | 1.62% | 3.28% |
| CCc1cccc(CC)c1/C=C/c1cncc(C(=O)NC)c1 | 6.42% | -0.55% | 6.73% | 0.82% | 11.7% | 1.38% | 5.08% | 0.77% | 0.32% | 1.73% |
| O=C(Nc1n[nH]c2nc(-c3ccc(O)cc3)c(Br)cc12)C1CC1 | 37.7% | 4.29% | 12.7% | 2.12% | 8.73% | 16.2% | 61.3% | 7% | 34.4% | 32.2% |
| COc1cccc(-n2cnc3c(N/N=C/c4ccncc4)ncnc32)c1 | 13% | 0.64% | 7.54% | 0.73% | -1.49% | 4.49% | 16.3% | 1.19% | 1.25% | 1.22% |
| CCS(=O)(=O)c1ccc(OC)c(Nc2ncc(-c3cccc(-c4ccccc4F)c3)o2)c1 | 15% | 3.23% | 3.48% | 0.45% | -0.17% | 2.05% | 15.4% | 1.69% | 2.38% | 2.34% |
| COc1cc(Nc2ncc(-c3ccccc3)o2)cc(OC)c1OC | 75.5% | 10.1% | 50% | 8.67% | 71.8% | 1.37% | 11.1% | 2.15% | 11.5% | 2.13% |
| NC(=O)c1ccc(Oc2nccc(-c3c(-c4ccc(F)cc4)ncn3C3CCNCC3)n2)cc1 | 2.99% | 2.63% | 3.74% | 2.2% | 0.43% | 7.75% | 8.82% | -0.61% | 1.55% | 1.45% |
| COc1cc2ncn(-c3cc(OCc4ccccc4C(F)(F)F)c(C(C)=O)s3)c2cc1OC | 4.46% | 7.82% | 9.68% | 3% | 11.9% | 10.5% | 42.8% | 2.18% | 7.42% | 4.05% |
| CN(c1ccc(NC(=O)Nc2c(Cl)cccc2Cl)cc1)c1ccnc(Nc2cccc(CS(C)(=O)=O)c2)n1 | 97.6% | 76.4% | 84.2% |  | 104% | 90.8% | 86.5% | 11.5% | 32.9% | 34.3% |
| Fc1ccc(-c2nc3n(c2-c2ccncc2)CCS3)cc1 | 1.43% | -0.42% | 2.92% | -1.97% | 13.6% | 1.88% | 6.87% | 1.36% | 6.73% | 5.82% |
| Cc1nnc(-c2ccc(C)c(-c3ccc(C(=O)NCc4ccc(Cl)cc4)cc3)c2)o1 | -4.05% | -0.69% | -2.09% | -2.03% | -9.49% | 2.71% | 6.75% | 1.46% | 1.6% | 5.65% |
